Data: PubChem BioAssay AID1863 (Southern Research Specialized Biocontainment Screening …, 2009)
Out of some 300,000 compounds screened, about 480 (0.16%) were called active.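 How the source made its calls: active means inhibition over 29.93%, a cutoff 3 SD above the screen mean, later confirmed by dose response; inconclusive means inhibition over 29.93% but no dose response follow-up; inactive means inhibition at most 29.93% or unconfirmed.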 A selection follows. Potency and affinity values are given separately.

Assay: inhibitors of PhoP regulon expression, primary screen, Salmonella Typhimurium, GFP reporter (AID 1863);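 further: 0% = low Mg2+ inducing control and 100% = high Mg2+ repressing control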
Details: S. Typhimurium PhoP-regulated promoter GFP reporter, 4 h; at 50 µM; stronger effect = higher value
With `Cn1nnnc1SCc1nc2ccccc2s1` the inhibition was -6.44% (inactive).
In the case of `COc1c(C(=O)Nc2ccc(CN3CCOCC3)cc2)cc2ccccc2c1Br`, the inhibition is reported as 2.69% (inactive).
In the case of `C[C@H]1[C@H](NC(=O)C(=NOC(C)(C)C(=O)O)c2csc(N)n2)C(=O)N1S(=O)(=O)O`, the inhibition is reported as -6.02% (inactive).
For `CC1=C(C(=O)O)N2C(=O)C(NC(=O)c3ccn(C)n3)C2SC1` (centres undefined), the inhibition was 5.21% (inactive).
In the case of `CN(C)CCn1nnnc1SCC1=C(C(=O)O)N2C(=O)[C@@H](NC(=O)Cc3csc(N)n3)[C@H]2SC1`, the inhibition is reported as 2.16% (inactive).
For `C=CC1=C(C(=O)O)N2C(=O)C(NC(=O)Cc3ccccc3)C2SC1` (centres undefined), the inhibition was -2.7% (inactive).
For `COC(c1ccccc1)(c1ccccc1)C(Oc1nccc(C)n1)C(=O)O` (centres undefined), the inhibition was -3.3% (inactive).
In the case of `COc1cccc(C(=O)Nc2cnc(NC(=O)c3ccco3)cc2C)c1`, the inhibition is reported as 12.2% (inactive).
In the case of `C=CCN=C(NC#N)SCC(=O)c1cccc(OC)c1`, the inhibition is reported as -4.71% (inactive).
In the case of `O=C(NCCCn1ccnc1)/C(=C\c1ccc(Br)cc1)NC(=O)c1ccccc1F`, the inhibition is reported as -5.42% (inactive).
With `COc1cc(O)c(C(CC(=O)N2CCOCC2)c2cc(OC)c(OC)c(OC)c2)c(OC)c1` (centres undefined) the inhibition was -0.44% (inactive).
In the case of `CO[C@H]1C=CO[C@@]2(C)Oc3c(C)c(O)c4c(O)c(c(C=NN5CCN(C6CCCC6)CC5)c(O)c4c3C2=O)NC(=O)C(C)=CC=C[C@H](C)[C@H](O)[C@@H](C)[C@@H](O)[C@@H](C)[C@H](OC(C)=O)[C@@H]1C`, the inhibition is reported as -1.76% (inactive).
For `CO[C@H]1C=CO[C@@]2(C)Oc3c(C)c(O)c4c(O)c(c5c(c4c3C2=O)NC2(CCN(CC(C)C)CC2)N=5)=NC(=O)C(C)=CC=C[C@H](C)[C@H](O)[C@@H](C)[C@@H](O)[C@@H](C)[C@H](OC(C)=O)[C@@H]1C`, the inhibition was -10.1% (inactive).
With `COc1ccccc1CNC(=O)C(=O)NCC1OCCN1C(=O)c1cccs1` (centres undefined) the inhibition was -7.58% (inactive).
With `CCOc1ncccc1C(=O)NCCCSc1ccccc1` the inhibition was 4.02% (inactive).
In the case of `COc1ccc(Cl)cc1/C=C(\C#N)C(N)=O`, the inhibition is reported as -5.64% (inactive).
With `Cc1ccnc(SCCn2c(N3CCCCC3)nc3c2c(=O)[nH]c(=O)n3C)n1` the inhibition was 2.87% (inactive).
With `CC(=O)Nc1ccc(S(=O)(=O)NCc2cc(=O)n(C)c(=O)n2C)cc1` the inhibition was 1.8% (inactive).
For `CCOc1cc(C2/C(=C(/O)c3ccc(OC(C)C)cc3)C(=O)C(=O)N2CCCOC)ccc1O` (centres undefined), the inhibition was -4.64% (inactive).
For `CCc1cc2c3c(c1)/C(=C1/SC(N)=NC1=O)C(=O)N3C(C)(C)C=C2C`, the inhibition was 2.08% (inactive).
For `Cc1cc(C)cc(CN2C(=O)NC3(CCCCCC3)C2=O)c1`, the inhibition was -9.68% (inactive).
In the case of `CC(NCc1ccccc1O)c1ccccc1` (centres undefined), the inhibition is reported as -3.45% (inactive).
With `Oc1ccccc1CNCc1ccccc1` the inhibition was 4.46% (inactive).
With `CN(C)S(=O)(=O)c1cccc(NC(=O)c2ccc(S(=O)(=O)N3CCCC3)cc2)c1` the inhibition was -7.11% (inactive).
With `CC(C)OCCCNc1nc2c(-c3ccccc3)nnn2c2ccccc12` the inhibition was -3.07% (inactive).
With `COc1cc(NC(=O)Cn2cnc(S(=O)(=O)N3CCC(C)CC3)c2)cc(OC)c1OC` the inhibition was -7.04% (inactive).
In the case of `CC[C@H]1OC(=O)[C@H](C)[C@@H](O[C@H]2C[C@@](C)(OC)[C@@H](O)[C@H](C)O2)[C@H](C)[C@@H](O[C@@H]2O[C@H](C)C[C@H](N(C)C)[C@H]2O)[C@](C)(O)C[C@@H](C)C(=O)[C@H](C)[C@@H](O)[C@]1(C)O`, the inhibition is reported as 6.93% (inactive).
For `CC[C@H]1OC(=O)[C@H](C)[C@@H](O[C@H]2C[C@@](C)(OC)[C@@H](O)[C@H](C)O2)[C@H](C)[C@@H](O[C@@H]2O[C@H](C)C[C@H](N(C)C)[C@H]2O)[C@](C)(O)C[C@@H](C)C(=NOCOCCOC)[C@H](C)[C@@H](O)[C@]1(C)O`, the inhibition was 2.91% (inactive).
In the case of `CCOC(=O)N/N=C\c1cccc(OC)c1OC/C=C/c1ccccc1`, the inhibition is reported as 1.25% (inactive).
For `COc1ccccc1CN1C[C@@H]2C[C@@H](c3[nH]c4c(C)cccc4c3C)N3CCC[C@@]23C1=O`, the inhibition was -4.79% (inactive).
For `CCOc1cccc(C(=O)NNC(=O)CCC(=O)O)c1`, the inhibition was 4.57% (inactive).
In the case of `NC(=O)c1ccccc1OCC(=O)N1CCCc2ccccc21`, the inhibition is reported as -3.13% (inactive).
With `Clc1ccc2nc(C3CCN(Cc4ccccc4)CC3)[nH]c2c1` the inhibition was 18.6% (inactive).
In the case of `Cc1ccc(CN2CCC(c3nc4ccc(Cl)cc4[nH]3)CC2)cc1`, the inhibition is reported as 22.6% (inactive).
With `COc1ccc(Oc2ncnc3sccc23)cc1` the inhibition was 9.87% (inactive).
In the case of `Cc1cc(=O)oc2cc(OCC3CC(c4ccc(Br)cc4)=NO3)ccc12` (centres undefined), the inhibition is reported as -2.2% (inactive).
With `Cc1ccc(Cl)cc1NC(=O)C1C2CCC(O2)C1C(=O)O` (centres undefined) the inhibition was -0.09% (inactive).
With `Fc1cccc(/C=N/Nc2ccccn2)c1` the inhibition was 10.3% (inactive).
With `FC(F)(F)c1ccc(N/N=C/c2cccnc2)nc1` the inhibition was -0.8% (inactive).
With `CCOc1cc(C2C(C(=O)c3ccccc3)=C(C(=O)OC)Nc3nnnn32)ccc1O` (centres undefined) the inhibition was -7.95% (inactive).
In the case of `CCOc1ccc(NC(=O)Cn2c(=O)oc3cc(Cl)ccc32)cc1`, the inhibition is reported as -5.34% (inactive).
With `O[C@@H](c1cc(C(F)(F)F)nc2c(C(F)(F)F)cccc12)[C@H]1CCCCN1` the inhibition was 9.26% (inactive).
With `OC(c1cc(C(F)(F)F)nc2c(C(F)(F)F)cccc12)C1CCCCN1` (centres undefined) the inhibition was -7.43% (inactive).
With `FC(F)(F)c1cc(-c2ccccc2)nc(NC2CCCC2)n1` the inhibition was 2.27% (inactive).
In the case of `CC(O)(c1ccccc1)C(c1ccccc1)C1CCCCN1` (centres undefined), the inhibition is reported as 5.86% (inactive).
With `Cc1ccccc1CN1[C@@H]2c3ccccc3C[C@@H]2OCCS1(=O)=O` the inhibition was 5.91% (inactive).
With `Nn1c(SCC(=O)Nc2ccc3c(c2)OCO3)nncc1=O` the inhibition was -10% (inactive).
In the case of `Cc1cccnc1NC(=O)c1ccc2c(c1)OCO2`, the inhibition is reported as 5.72% (inactive).
With `O=[N+]([O-])c1ccc(Cl)c2cccnc12` the inhibition was 2.44% (inactive).
In the case of `CN(Cc1cc([N+](=O)[O-])c2cccnc2c1O)C1CCCCC1`, the inhibition is reported as 24.8% (inactive).
For `O=[N+]([O-])c1cccc2c(Cl)ccnc12`, the inhibition was -15% (inactive).
For `O=[N+]([O-])c1cc([N+](=O)[O-])c2cccnc2c1Oc1ccccc1O`, the inhibition was 11.2% (inactive).
With `O=[N+]([O-])c1ccc(O)c2ncccc12` the inhibition was -0.36% (inactive).
In the case of `O=[N+]([O-])c1ccc(O)c2cccnc12`, the inhibition is reported as 4.87% (inactive).
